High-throughput results from PubChem BioAssay.
Hits are enriched below; roughly 19% of the tested compounds scored in any of these assays.
Giardia killer – Giardia lamblia killing | Giardia lamblia trophozoite viability | 0.15% of 340,000 active | activity change, % at 7.66 µM, hits read low; in the data active means activity change below about -80%; inconclusive means between about -30% and that limit;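 further: parasites exposed to compound for two days anaerobically before the ATP read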
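Media and compound were dispensed first, then trophozoites at 100 cells/well; plates sat 48 hrs at 37 deg C without oxygen before ATP luminescence reagent was added and read after 15-30 min at room temperature.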
ELG1 repair inh – ELG1-dependent DNA repair inhibition | HEK293T ELG1-luciferase reporter, luminescence, 16 h; DNA damage induced by 5-fluorouridine | Potency, µM (titrated, usually from 46.1 µM), most hits filed as inhibitors | 2.3% of 330,000 active; further: nearly all actives have a fitted effect of over 55% in size
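Reporter activity after DNA damage by 5-fluorouridine is monitored. Compound-treated cells incubate 16 hr at 37 °C, then ONE-Glo is added for 30 min before luminescence reading.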
TDP1 inh – inhibitors of human tyrosyl-DNA phosphodiesterase TDP1; Potency, µM (highest dose often 130 µM), hits mostly inhibitors; 0.28% of 350,000 active; recombinant TDP1, AlphaScreen DNA substrate cleavage; Q9NUW8; further: nearly all actives have a fitted effect of over 40% in size
Target sequence (Q9NUW8 whole entry, looked up): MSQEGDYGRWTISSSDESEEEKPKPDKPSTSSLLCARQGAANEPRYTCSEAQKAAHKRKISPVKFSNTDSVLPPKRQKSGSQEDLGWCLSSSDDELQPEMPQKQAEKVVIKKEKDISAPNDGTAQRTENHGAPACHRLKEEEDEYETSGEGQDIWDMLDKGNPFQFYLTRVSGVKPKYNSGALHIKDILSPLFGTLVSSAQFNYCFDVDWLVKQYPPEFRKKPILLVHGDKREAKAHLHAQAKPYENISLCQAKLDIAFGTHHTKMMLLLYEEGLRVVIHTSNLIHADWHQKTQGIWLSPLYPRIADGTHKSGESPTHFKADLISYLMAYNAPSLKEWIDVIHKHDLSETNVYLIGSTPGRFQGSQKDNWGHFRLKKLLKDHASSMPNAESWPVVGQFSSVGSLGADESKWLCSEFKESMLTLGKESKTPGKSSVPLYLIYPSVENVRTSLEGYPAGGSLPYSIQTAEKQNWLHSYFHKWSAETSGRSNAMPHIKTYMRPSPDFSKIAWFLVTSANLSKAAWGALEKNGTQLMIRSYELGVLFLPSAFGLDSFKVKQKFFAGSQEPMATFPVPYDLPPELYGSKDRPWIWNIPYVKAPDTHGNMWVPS
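Here, a 5' biotin and 3' phosphotyrosine-FITC DNA oligonucleotide reports Tdp1 activity: intact substrate bridges AlphaScreen beads, while cleavage leaves a 3' phosphate and drops signal. All incubations at room temperature.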
IL-1B inflam inh – inhibitors of inflammasome signaling (IL-1 beta secretion); activity change, % at 57.5 µM; AID 743279; 4.7% of 360,000 active; THP-1 LPS/ATP IL-1B secretion, AlphaLISA, 16 h; hits give low values; in the data active means activity change below about -50%; inconclusive means mostly about -30% to -49%
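Secreted IL-1B measured by AlphaLISA bead assay after 16 h compound exposure of THP-1 cells; compounds (final up to 57.5 uM) added 1 h before LPS (250 ng/mL) and ATP (1.25 mM) stimulation; lower signal means less secretion.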
TDP1 cell CPT – growth inhibition of DT40 Tdp1-/-;hTDP1 cells with camptothecin (screen for TDP1 inhibitors); chicken DT40 Tdp1-/-;hTDP1 cells + 20 nM CPT, ATP luminescence, 48 h; Potency, µM (top dose mostly 46.2 µM), usual class: inhibitors; 12% of 420,000 active; AID 686979; further: nearly all actives have a fitted effect of over 55% in size
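Chicken DT40 Tdp1-/- cells complemented with human TDP1, 400 cells/well, exposed to compounds plus 20 nM camptothecin for at least 48 h at 37 C; viability read as ATP content by CellTiter-Glo luminescence.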
DT40 TDP1 no CPT – qHTS for Inhibitors of human tyrosyl-DNA phosphodiesterase 1 (TDP1): qHTS in cells in absence of CPT. DT40 Tdp1-/- hTDP1 cells, no CPT, ATP luminescence, 48 h. Potency, µM (series often up to 46.2 µM), actives largely listed as inhibitors. 15% of 420,000 active. AID 686978, 2013; further: nearly all actives have a fitted effect of over 55% in size
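Chicken DT40 Tdp1-/- cells complemented with human TDP1, screened without camptothecin (DMSO vehicle only), 400 cells/well. Compounds pin-transferred, cells incubated at 37 °C for at least 48 hr. Growth read as ATP-dependent luminescence (CellTiter-Glo, 30 min at RT).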
A number is an active result; - = inactive; ? = inconclusive; . = not tested or not shown; [ ] = another dose, or the depositor's remark. Unless noted, the call rests on the fitted dose curve; in most records, active means well fitted curve in the direction sought with a large enough effect; inconclusive means small, poorly fitted or top-dose-only effect, or another doubt; inactive means no such curve, though single readings can be large; an effect the other way counts as inactive or inconclusive.

SMILES | Giardia killer | ELG1 repair inh | TDP1 inh | IL-1B inflam inh | TDP1 cell CPT | DT40 TDP1 no CPT
COc1ccc(C2SCCN2C(=S)Nc2cccc(Cl)c2)cc1 (stereo unspecified) | - | - | - | - | ? | 16.4µM
O=C(Nc1ccc(Oc2ccc(NC(=O)Nc3ccccc3Cl)cc2)cc1)Nc1ccccc1Cl | - | - | - | - | 18.4µM | 20.6µM
CCc1c(C)nc(SCC(=O)c2cccs2)c(C#N)c1C | - | ? | - | -99 | ? | ?
O=C(Nc1nc2n(n1)C(c1ccc(Cl)cc1)C=C(c1ccccc1)N2)c1ccco1 (stereo unspecified) | . | . | - | . | 21µM | 21µM
CCN1CCN(CCCNC(=O)c2ccc3c(c2)N(Cc2ccc(C)cc2)CCS3)CC1 | - | - | - | - | ? | ?
CCOC(=O)Cn1c(=N)n(Cc2ccc(C(C)(C)C)cc2)c2ccccc21 | . | . | -[2.28 µM] | . | ? | 13µM
O=c1[nH]c2cc3c(cc2cc1CN(CCc1ccccc1)Cc1nnnn1CC1CCCO1)OCO3 (stereo unspecified) | - | - | - | - | ? | 23.1µM
CC(C)[C@H]1CN=C2N(C[C@H](C)NC(=O)CCC3CCCCC3)[C@H](Cc3ccc(O)cc3)CN21 | - | - | . | - | 6.5µM | 6.5µM
COc1ccc(Cn2c(SCc3ccc(C(=O)NCc4ccc(C)cc4)cc3)nc3cccnc32)cc1 | . | . | - | . | ? | ?
CCOCCOC(=O)C1=C(C)NC2=C(C(=O)CC(c3cccs3)C2)C1c1ccsc1 (stereo unspecified) | - | ? | - | - | ? | ?
CC12CCC(=O)N1C(C(=O)NCCN1C(=O)S/C(=C\c3ccccc3Cl)C1=O)CS2 (stereo unspecified) | - | - | - | - | - | ?
CCOc1ccccc1NC(=O)Nc1nnc(N2CCCC(C)C2)s1 (stereo unspecified) | . | . | - | . | ? | ?
COc1cccc(C2=Cc3ccc(F)cc3C(CC(C)=O)N2c2ccc(C#CC3(O)CCCCC3)cc2)c1 (stereo unspecified) | . | . | . | - | ? | ?
CCc1ccccc1N(CC(=O)Nc1cccnc1)S(=O)(=O)c1ccccc1 | - | ? | - | - | - | ?
CCCCc1nc(N2CCN(C(=O)c3ccco3)CC2)c(C#N)c2c1CCCC2 | - | - | - | - | ? | ?
Cc1nn(Cc2ccccc2Cl)c(C)c1NC(=O)C1C2CCC(O2)C1C(=O)O (stereo unspecified) | - | - | - | - | - | ?
COc1cccc(C(=O)Nc2ccc(-n3nncc3C(C)(C)C)cc2)c1 | - | ? | - | - | ? | 21µM
Cc1noc(C)c1COc1ccc(C(=O)OCC(=O)Nc2ccc(S(N)(=O)=O)cc2)cc1 | - | - | - | - | ? | 16.4µM
N#Cc1ccc(CSc2nnc(Cc3cccs3)n2Cc2ccco2)cc1 | - | - | - | - | ? | ?
Cc1oc2ncn(CC(C)C)c(=O)c2c1C(=O)Nc1cc(F)ccc1F | . | . | - | . | ? | ?
Cc1[nH]c(-c2ccc(F)cc2)cc1C(=O)N1CCN(c2cccc(Cl)c2)CC1 | - | - | . | -87 | - | 16µM
CC(Oc1ccccc1)C(=O)Nc1ccc(NC(=O)c2ccccc2)cc1 (stereo unspecified) | - | - | - | - | - | -
CCOc1ccccc1-n1c(N)c(C(=O)OC)c2nc3ccccc3nc21 | . | . | . | . | - | -
COc1cc(C)nc(OCCNC(=O)COc2ccc(Cl)cc2C)n1 | - | - | - | - | 16.4µM | 20.6µM
CCCC(=O)Nc1c(-c2cccc(OC)c2)c(=O)c2ccccc2n1C | - | - | . | - | ? | -
SMILES | Giardia killer | ELG1 repair inh | TDP1 inh | IL-1B inflam inh | TDP1 cell CPT | DT40 TDP1 no CPT
O=C(C[C@@H]1C/C=C/CC[C@H](Cc2ccc(F)cc2)C(=O)O[C@H](c2ccccc2)CNC1=O)NCCO | - | - | - | - | - | -
COc1ccc(CN(C)C(=O)c2cccc(S(=O)(=O)N3CCN(c4ccccc4)CC3)c2)c(OC)c1OC | - | ? | . | - | 11.6µM | 13µM
Cc1ccc(N2C(=O)C(CN3CCOCC3)C2c2ccccc2)cc1 (stereo unspecified) | - | ? | - | - | ? | 15µM
O=C(CN1CCOCC1)NN=C(c1ccccc1)c1ccccc1 | - | - | . | - | - | ?
CC(C)(C)c1ccc(OCCCn2ccnc2)cc1 | ? | - | - | -68 | - | ?
O=C(Cc1cc(=O)[nH][nH]1)N/N=C/C=C/c1ccccc1 | - | ? | - | ? | ? | 29µM
